# Measured values reported in PMC4336329 (PLoS ONE, 2015).
# Hit rate of the full screen: of about 310,000 compounds, about 14,000 (4.5%) showed an effect of 50% or more. Effects have a minus sign here. The sample as a whole holds a higher share of strong results than the screen did.
# Target: human ether-à-go-go-related gene (hERG) potassium channel (human, UniProt Q12809)
# Assay: primary screen, population patch clamp on CHO cells stably expressing hERG; higher = less effect of the substance
# 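Also: peak tail current of the secondary pulse compared with the same well before compound.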
# human ether-à-go-go-related gene (hERG) potassium channel, sequence (Q12809 whole entry, looked up): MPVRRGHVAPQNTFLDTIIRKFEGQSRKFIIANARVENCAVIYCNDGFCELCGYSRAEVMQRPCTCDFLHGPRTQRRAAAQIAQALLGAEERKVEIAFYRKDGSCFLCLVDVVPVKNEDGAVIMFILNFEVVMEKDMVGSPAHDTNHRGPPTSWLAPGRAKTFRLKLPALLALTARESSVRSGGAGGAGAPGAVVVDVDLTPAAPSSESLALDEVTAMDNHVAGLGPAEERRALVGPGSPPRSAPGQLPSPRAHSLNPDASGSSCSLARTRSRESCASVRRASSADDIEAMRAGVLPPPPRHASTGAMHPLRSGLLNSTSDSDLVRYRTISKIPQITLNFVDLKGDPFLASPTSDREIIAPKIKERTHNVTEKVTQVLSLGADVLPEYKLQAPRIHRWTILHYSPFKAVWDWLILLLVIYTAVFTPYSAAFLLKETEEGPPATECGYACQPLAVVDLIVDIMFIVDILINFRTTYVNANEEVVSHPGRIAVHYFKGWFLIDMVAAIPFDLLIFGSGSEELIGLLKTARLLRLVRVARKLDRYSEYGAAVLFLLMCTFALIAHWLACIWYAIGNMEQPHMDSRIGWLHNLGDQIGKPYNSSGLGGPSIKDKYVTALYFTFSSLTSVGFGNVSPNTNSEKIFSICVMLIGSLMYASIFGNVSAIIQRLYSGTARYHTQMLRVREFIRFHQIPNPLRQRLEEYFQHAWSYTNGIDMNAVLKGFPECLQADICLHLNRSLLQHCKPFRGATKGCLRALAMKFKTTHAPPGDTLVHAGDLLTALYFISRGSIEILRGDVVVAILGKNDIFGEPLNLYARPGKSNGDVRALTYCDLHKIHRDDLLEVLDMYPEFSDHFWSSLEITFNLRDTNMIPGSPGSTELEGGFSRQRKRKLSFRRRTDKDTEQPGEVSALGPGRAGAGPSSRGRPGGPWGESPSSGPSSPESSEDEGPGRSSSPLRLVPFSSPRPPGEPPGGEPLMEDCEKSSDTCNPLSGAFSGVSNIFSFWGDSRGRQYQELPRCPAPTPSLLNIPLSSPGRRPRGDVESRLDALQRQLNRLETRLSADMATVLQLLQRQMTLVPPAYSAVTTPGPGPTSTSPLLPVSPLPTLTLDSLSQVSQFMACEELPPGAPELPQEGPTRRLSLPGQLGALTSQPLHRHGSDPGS
row,Structure (SMILES),"hERG current change (%, negative = inhibition) at 10uM"
1,Cc1cnc(C(=O)NC2CC(C)(C)Cc3c2cnn3-c2ccccc2)cn1 (centres unmarked),-39%
2,CCOC(=O)N1CCC(NC(=O)c2cc(C(=O)Nc3ccc(S(=O)(=O)N4CCCCC4)cc3)ccc2CO)CC1,34.2%
3,COc1ccc(C2NC(=O)c3ccccc3N2)cc1OC (centres unmarked),13%
4,Cc1ccc(C2CC(c3cccs3)=NN2C(=O)CSc2nc(=O)n3ccc(C)cc3n2)cc1 (centres unmarked),-46.3%
5,CN(C)S(=O)(=O)c1ccc(Cl)c(NC(=O)COC(=O)CN2C(=O)C3CCCCC3C2=O)c1 (centres unmarked),6.74%
6,OCC1(Cc2ccccc2)CCCN(Cc2ccc(-c3ccco3)cc2)C1 (centres unmarked),-5.88%
7,Cc1ccc2c(c1)C1CN(C)CCC1N2C(=O)Nc1cccc(Cl)c1 (centres unmarked),-51.1%
8,Cc1cccc(C(=O)NNC(=O)CCC(=O)Nc2cccc(Cl)c2C)c1,9.03%
9,Cc1cccn2c(=O)c(/C=C(\C#N)C(=O)NCc3ccccc3)c(N3CCC(C(N)=O)CC3)nc12,-29.1%
10,CCOC(=O)[C@@H]1[C@H]2COc3ccc(Br)cc3[C@@H]2N2C(=O)N(c3ccc(C)cc3)C(=O)[C@]12C,5.6%
11,Cc1cc(C(=O)NC2CCN(Cc3ccccc3)CC2)n[nH]1,-19.8%
12,Cc1cc(OCc2cc(C(=O)NCCN3CCCCC3CO)no2)cc(C)c1Cl (centres unmarked),-65.8%
13,Cc1nc2c(-c3ccc(F)cc3)c(C)nn2c(C)c1CCC(=O)N1CCN(c2ccccn2)CC1,-69.5%
14,CCCOc1ccc(C(=O)C(CN2CCOCC2)c2ccccc2)cc1 (centres unmarked),-8.97%
15,Nc1nc(-c2ccc(Cl)cc2)cn1N,-2.98%
16,COc1cccc(NC(C)(C)c2nnnn2-c2c(C)cccc2C)c1,-63.4%
17,C=CCN(c1ccc(C(=O)NCCc2ccccc2)cc1)S(C)(=O)=O,-6.23%
18,O=C(Nc1cc2c(cc1Br)OCCO2)c1cccnc1,1.58%
19,COC(=O)c1ccccc1NC(=O)C12CC3CC(C1)CC(n1cnc(Cl)n1)(C3)C2,-38.5%
20,CC(=O)c1sc(NC(=O)c2ccc(COc3ccccc3Cl)o2)nc1C,33.5%
21,COc1ccc(OCC(O)CN2CCN(c3ccc(OC)cc3)CC2)cc1.Cl (centres unmarked),-37.7%

row,Structure (SMILES),"hERG current change (%, negative = inhibition) at 10uM"
1,Cc1nc2cc(F)ccc2n1C1CCN(C(=O)c2ccc(F)cc2F)CC1,-56.4%
2,O=C(NCCN1CCOCC1)c1ccc(NS(=O)(=O)c2cccc([N+](=O)[O-])c2)cc1,10.6%
3,COc1cc(C(=O)OCCN2CCCCC2)ccc1O.Cl,3.87%
4,CC(C)C(NS(=O)(=O)c1ccc2c(c1)OCCO2)C(=O)NCCc1ccccn1 (centres unmarked),6.06%
5,O=C(COC(=O)CCSc1ccccc1)NCc1ccccc1Cl,22.4%
6,O=C(OCCOc1cccc(Cl)c1)c1cc(S(=O)(=O)N2CCOCC2)ccc1F,-14%
7,c1ccc(-n2ncc3c2ncn2nc(-c4ccco4)nc32)cc1,13.3%
8,COc1ccc(S(=O)(=O)N2CCC(N3CCN(c4ccccc4)CC3)CC2)cc1,-8.52%
9,c1ccc2c(NCC3CCCO3)nc(-c3ccncc3)nc2c1 (centres unmarked),-14.6%
10,COc1ccccc1N1CCN(c2ccnc3cc(Cl)ccc23)CC1,-43.4%
11,c1ccc(-c2csc(-c3ccc(-c4csnn4)cc3)n2)cc1,17.6%
12,Cc1ccc(OS(=O)(=O)c2ccccc2)c(/C=N/N=C2\NC(=O)C(C)S2)c1 (centres unmarked),-0.524%
13,COc1ccc(C2=CC(c3ccc(Cl)cc3)n3cnnc3N2)cc1OC (centres unmarked),-52%
14,Cc1ccc(S(=O)(=O)c2cc3c(=O)n4ccccc4nc3n(CCCN3CCOCC3)c2=N)cc1C,-36.8%
15,CCC(C)c1ccc(NC(=S)N2CCCC2)cc1 (centres unmarked),1.86%
16,COc1ccc(C(CNC(=O)c2oc3ccc(Br)cc3c2C)N2CCCCC2)cc1 (centres unmarked),-13.3%
17,O=C(Nc1cccc(F)c1)C1CCN(C(=O)Cc2ccccc2)CC1,-7.55%
18,CC(C)Oc1cccc(C(=O)NC(=S)Nc2cccc(NC(=O)c3ccccc3Cl)c2)c1,-11.9%
19,CCOc1ccc(OCC)c(NC(=O)C2CCN(c3nn4c(=O)cc(C)nc4s3)CC2)c1,-30.5%
20,O=C(c1ccccc1)N1CCN(C(=S)NCCc2ccccc2)CC1,-65.7%
21,N#Cc1ccccc1NC(=S)NC(=O)C1CCC1,9.95%

row,Structure (SMILES),"hERG current change (%, negative = inhibition) at 10uM"
1,CCCn1cc(CN2CCC(C(=O)Nc3cccc(-c4cscn4)c3)CC2)c(C)n1,-45.3%
2,S=C(NCCc1ccccc1)NCCc1cnc[nH]1,-4.01%
3,Cl.N=c1n(CCCOc2ccc(F)cc2)c2ccccc2n1CC(N)=O,-41.6%
4,COc1ccccc1NC(=O)N1CCN(c2cc(-c3ccccc3)nc3ncnn23)CC1,-68.3%
5,COc1cc2cc(C)c(SCC(=O)N3CCN(C(=O)c4ccco4)CC3)nc2cc1OC,-66%
6,CC1=NN(C(=O)c2ccc(Cl)cc2)C(O)(c2ccccc2)C1 (centres unmarked),22%
7,COc1ccc(CC(=O)NC2CC(C)(C)NC(C)(C)C2)cc1OC.Cl,16.9%
8,CCOc1cccc(-c2cc(=O)[nH][nH]2)c1,1.58%
9,CCOC(=O)c1[nH]c2ccc(F)cc2c1N=C(C)N(CC)CC,-55.4%
10,COc1ccc(CNCCC(c2ccc(OC(C)C)cc2)c2ccccc2OC)cc1 (centres unmarked),-66.1%
11,O=C1c2cccc3cccc(c23)C(=O)N1CCN1CCN(C(=S)Nc2ccc(Cl)cc2)CC1,16.4%
12,CC(C)CCNC(=O)c1cccc(S(=O)(=O)N2CCc3ccccc32)c1,2.44%
13,CC(NC(=O)c1ccco1)C1CCCO1 (centres unmarked),-12.7%
14,CN(Cc1ccc(F)cc1)C(=O)c1ccc(NS(=O)(=O)c2ccc3[nH]c(=O)[nH]c3c2)cc1,12.1%
15,Cc1sc(-c2ccncc2)nc1OC(=O)c1cc(Cl)cc(Cl)c1,10.2%
16,CCOC(=O)c1ccccc1NC(=O)COC(=O)C1CCCC1,-2.49%
17,Cc1nc2sc3c(=O)[nH]nnc3c2c(C)c1Br,15.5%
18,Cc1nc(C)c(-c2ccc(SCc3ccccc3F)nn2)s1,4.94%
19,O=C(c1cccs1)N1CCCN(c2ncnc3scc(-c4ccccc4)c23)CC1,-60.7%
20,Cc1ccc(-n2nc3c(N4CCC(C(=O)N5CCC(C(N)=O)CC5)CC4)nnc(C)c3c2C)cc1,12%
21,O=C(Nc1ccnn1C1CCN(Cc2ccccc2)CC1)c1ccccc1Cl,-76.1%

row,Structure (SMILES),"hERG current change (%, negative = inhibition) at 10uM"
1,CCc1nnc(NC(=O)c2c(-c3ccccc3)noc2C)s1,10.2%
2,CCOc1ccccc1/C=N/Nc1nc2c(N)ncnc2n1[C@H]1O[C@@H](CO)[C@H](O)[C@@H]1O,-9.61%
3,COc1ccc(OCC(O)CN2CCN(Cc3ccc4c(c3)OCO4)CC2)cc1.Cl (centres unmarked),-47.4%
4,COc1ccccc1C(=O)Nc1nc(-c2cccs2)c(NC(C)=O)s1,-7.05%
5,CCOc1cc2[nH]c(=O)n(CCCC(=O)NCc3ccco3)c(=O)c2cc1OCC,5.83%
6,O=C(c1cc(COc2c(F)cccc2F)on1)N1CCN(C2CCCCC2)CC1,-52%
7,O=C(c1cc([N+](=O)[O-])ccc1N1CCOCC1)N1CCN(S(=O)(=O)c2ccc(F)cc2)CC1,-32.5%
8,COc1cc(C(=O)Nc2nc(-c3ccc(F)cc3)cs2)ccc1OCC(=O)N1CCOCC1,-53.3%
9,Cc1cccc(NC(=O)C2NC(=O)CC2c2ccccc2)c1C (centres unmarked),1.2%
10,CC(C)N(Cc1nc(-c2ccc(Cl)cc2)no1)C(=O)c1cccs1,-8.63%
11,CCCOc1ccc(NC(=O)CC2C(=O)OCC3CCCCN32)cc1 (centres unmarked),-4.12%
12,O=C(NCc1ccc(Cl)cc1)c1cccc(S(=O)(=O)N2CCCC2)c1,-30.9%
13,CC(=O)NCCc1ccc(S(=O)(=O)Nc2ccc3c(c2)OCCO3)cc1,12.3%
14,O=C(c1ccc2c(c1)OCO2)C1CCCN(C2CCN(CCc3ccccc3)CC2)C1 (centres unmarked),-69.3%
15,CN(CC(=O)NCc1ccncc1)S(=O)(=O)c1ccc(Br)cc1,-13.4%
16,O=C(NC1CCCc2c1cnn2-c1ccc(F)cc1F)c1ccccn1 (centres unmarked),1.82%
17,CCN1CCN(C(c2cccs2)C(C)NC(=O)Oc2ccccc2)CC1 (centres unmarked),-38.5%
18,O=C(NC1CC2CCCC(C1)N2Cc1ccccc1)c1cccc(F)c1 (centres unmarked),-56.8%
19,O=C(NC1CCN(Cc2ccccc2)CC1)C1CCN(S(=O)(=O)c2cccc3nsnc23)CC1,-23.7%
20,O=C(Nc1ccc(-c2nc3ccccc3s2)c(O)c1)C1=COCCO1,-73.1%
